Data published in ChEMBL document CHEMBL3988442, “University of Dundee, Small-Polar-MMV Screening Library” (2021).
About 13,000 (27%) of roughly 48,000 compounds showed an effect of 50% or more. The list shows a part of the results.

The molecules below were run on Wolbachia pipientis (assay: Anti-Wolbachia Cell-Based Screen). Settings: 5 µM.
Type: functional
Parameters: scale not given: in the data most compounds retested in dose-response had high values

Going from CC(C)c1nccc([C@H]2C[C@@H]3CCN(Cc4ccco4)C[C@H]3O2)n1 to C[C@H]1C[C@@H]2CCN(Cc3nccs3)C[C@H]2O1, the “Percent Effect” value falls from -3.761% to -9.973%.

Going from O=C(Nc1cccnc1)[C@H]1CN(Cc2cccs2)C[C@H]2OCC[C@@H]12 to Cc1cccc(C(=O)N2C[C@@H]3OCCN(C(C)C)[C@@H]3C2)n1, the “Percent Effect” value falls from -5.403% to -13.51%.

Going from CNS(=O)(=O)CC(=O)NC(C)Cc1ccccc1Br (configuration not stated) to CCOCC(O)CN1CCN(C(=O)Cc2ccccc2C)CC1 (configuration not stated), the “Percent Effect” value rises from -19.16% to -8.235%.

Going from CCOCCCNC(=O)c1cn(C(C)(C)C)c2ncccc12 to COCCCNC(=O)c1cn(C(C)(C)C)c2ncccc12, the “Percent Effect” value rises from 117.9% to 120.5%.

First: COCCN(CCOC)C(=O)c1cn(C(C)(C)C)c2ncccc12
Second: COCCNC(=O)c1cn(C(C)(C)C)c2ncccc12
The “Percent Effect” value of the first is higher: 135.3% for the first, 1.004% for the second.

Going from COCC(C)NC(=O)c1cn(C(C)(C)C)c2ncccc12 (configuration not stated) to Cc1cccnc1CCNC(=O)[C@@]12CNC[C@@H]1CN(S(C)(=O)=O)C2, the “Percent Effect” value falls from 0.2413% to -16.39%.

First: CC(Cn1ccnc1)NCc1n[nH]c2c1CCC2 (configuration not stated)
Second: CC(Cn1ccnc1)NCc1csc2c1CCCC2 (configuration not stated)
The “Percent Effect” value of the first is lower: -9.016% for the first, -4.512% for the second.

Going from N#Cc1ccc(N2CCC(OC3CCOCC3)CC2)cc1Cl to N#Cc1cccc(N2CCOC3(CNCCOC3)C2)n1 (configuration not stated), the “Percent Effect” value falls from -7.664% to -42.42%.

First: O=C(CC[C@@H]1CCCN2CCCC[C@H]12)NCCc1cc(O)ncn1
Second: O=C(Cc1ccc(-n2cccn2)cc1)N1CCN2CCCCC2C1 (configuration not stated)
The “Percent Effect” value of the first is lower: -16.08% for the first, 0.2002% for the second.

First: CCc1noc(CC)c1CC(=O)N1CCN(C(C#N)C(C)C)CC1 (configuration not stated)
Second: CCC(O)CN1CCN(C(=O)Cc2c(C)nc(C)[nH]c2=O)CC1 (configuration not stated)
The “Percent Effect” value of the first is higher: -3.422% for the first, -7.478% for the second.

Compared with Cc1noc([C@]23COC[C@H]2CN(Cc2cc(C)on2)C3)n1.O=C(O)C(F)(F)F, Cc1cc(CN2C[C@@H]3COC[C@]3(CNS(C)(=O)=O)C2)no1.O=C(O)C(F)(F)F is lower in “Percent Effect” value: 2.509% for the first, -0.4635% for the second.

Going from FC(F)CN1CCOC(Cn2cccn2)C1 (configuration not stated) to CCC(O)CN1CCN(C(=O)Cc2nc(-c3ccco3)oc2C)CC1 (configuration not stated), the “Percent Effect” value falls from 120.3% to -5.833%.

Compared with Cc1ncc2c(c1CNC(=O)C1(C)CCCO1)CCNC2 (configuration not stated), Cc1nc(C2(NCC(=O)NCc3cccs3)CCCCC2)no1 is higher in “Percent Effect” value: 2.031% for the first, 113.6% for the second.

First: O=C(NC1CCC1)[C@H]1C[C@H]2NCCO[C@@H]2C1
Second: CC(C)NC(=O)[C@H]1C[C@H]2NCCO[C@@H]2C1
The “Percent Effect” value of the first is lower: -2.9% for the first, 34.99% for the second.

First: CC(C)NC(=O)[C@@H]1C[C@H]2NCC[C@H]2O1.Cl
Second: COCC(=O)N1CC[C@H]2[C@H]1CCN2CC(C)C
The “Percent Effect” value of the first is higher: 109.5% for the first, -1.269% for the second.

Going from O=C(O)C(F)(F)F.O=C(O)C(F)(F)F.OCCN1CC2(CCN(c3ccccc3)C2)C1 to O=C(O)C(F)(F)F.O=C(O)C(F)(F)F.O=C(O)CN1CCC(F)(F)C2(CCN(c3ccccn3)C2)C1 (configuration not stated), the “Percent Effect” value falls from 6.244% to -9.228%.

First: Cc1ccc(N2CCC3(CN(CCO)CCC3(F)F)C2)nn1.O=C(O)C(F)(F)F (configuration not stated)
Second: OCCN1CCC(F)(F)C2(CCN(c3cccnc3)C2)C1 (configuration not stated)
The “Percent Effect” value of the first is lower: 100.9% for the first, 103.9% for the second.

Compared with FC1(F)CCNCC12CCN(c1cccnc1)C2.O=C(O)C(F)(F)F.O=C(O)C(F)(F)F (configuration not stated), Fc1cccnc1N1CCC2(CNCCC2(F)F)C1 (configuration not stated) is higher in “Percent Effect” value: -21.44% for the first, 8.279% for the second.

First: NCC1(c2cccc(C(F)(F)F)c2)CC1
Second: Cc1ccc(N2CCN(C)c3ncccc3C2)nn1.O=C(O)C(F)(F)F
The “Percent Effect” value of the first is lower: -45.72% for the first, 6.797% for the second.

Going from CCOCC(O)CN1CCN(C(=O)Cc2ccc(C)nc2)CC1 (configuration not stated) to CCC(O)CN1CCN(C(=O)Cc2cc(C)ccc2OC)CC1 (configuration not stated), the “Percent Effect” value rises from -10.97% to 134%.

First: CCC(O)CN1CCN(C(=O)Cc2ccc(OC)cc2OC)CC1 (configuration not stated)
Second: CCOCCC(=O)N1C[C@H]2CC[C@@H]1CN(Cc1ccncc1)C2
The “Percent Effect” value of the first is higher: 102.8% for the first, 3.16% for the second.

First: COCCN1C[C@H]2CC[C@@H]1CN(Cc1ccc3ccccc3n1)C2
Second: Cc1ccc(N2CC[C@@H]3CN(Cc4c[nH]cn4)C[C@@H]3C2)nn1
The “Percent Effect” value of the first is higher: 26.94% for the first, -8.039% for the second.

Compared with CN1CCN(S(=O)(=O)c2ccccc2)Cc2cccnc21.O=C(O)C(F)(F)F, CN1CCN(S(=O)(=O)c2cccc(F)c2)Cc2cccnc21.O=C(O)C(F)(F)F is higher in “Percent Effect” value: 87.5% for the first, 100.3% for the second.

First: Cc1cnc(N2CCN(C)c3ncccc3C2)nc1.O=C(O)C(F)(F)F
Second: CCc1ccc(CN2CCN(C)c3ncccc3C2)o1.O=C(O)C(F)(F)F.O=C(O)C(F)(F)F
The “Percent Effect” value of the first is lower: 1.496% for the first, 45.7% for the second.

First: Cl.Cl.c1ccc(COC[C@H]2CCC[C@@]23CNCCO3)nc1
Second: Cl.Cl.c1ccc(COC[C@@H]2CCC[C@@]23CNCCO3)nc1
The “Percent Effect” value of the first is lower: 88.66% for the first, 92.25% for the second.

Compared with CN1Cc2ccccc2NC(=O)C12CCNC2 (configuration not stated), CN1CCC2(Cc3ccccc3NC2=O)C1 (configuration not stated) is lower in “Percent Effect” value: 111% for the first, -15.76% for the second.

Going from Cc1nc(CC(=O)N2CCN(C)CC2c2ccccc2)cs1 (configuration not stated) to CN1CCN2C[C@@H](CO)[C@H](c3ccccc3)[C@H]2C1, the “Percent Effect” value rises from -2.978% to 108.7%.

Compared with OC[C@@H]1CN2CCN(c3ccccn3)C[C@@H]2[C@H]1c1ccccc1, OC[C@H]1CN2CCN(c3ccccn3)C[C@@H]2[C@@H]1c1ccccc1 is higher in “Percent Effect” value: 91.03% for the first, 97.55% for the second.

Compared with CN1CCN2C(=O)N(c3ccccc3)C[C@H]2C1, Cc1nc(C2(NCC(=O)NC(=O)Nc3ccccc3)CCCCC2)no1 is higher in “Percent Effect” value: 3.165% for the first, 112.9% for the second.

First: Cc1nc(C2(NCc3cc(C#N)ccc3F)CCCCC2)no1
Second: Cc1nc(C2(NCc3ccc(C#N)cc3F)CCCCC2)no1
The “Percent Effect” value of the first is higher: 11.5% for the first, 2.337% for the second.

Compared with Cc1nc(C2(NCc3cccc(F)c3F)CCCCC2)no1, Cc1nc(C2(NCC(=O)NC(=O)NCC(F)(F)F)CCCCC2)no1 is higher in “Percent Effect” value: -2.659% for the first, 132.3% for the second.
